# Results filed as inconclusive are left out. A call without a number means that no potency is given here. Active and inactive are the calls of the source. The call rests on the fitted dose curve; in most records, active means well fitted curve in the direction sought with a large enough effect; inconclusive means small, poorly fitted or top-dose-only effect, or another doubt; inactive means no such curve, though single readings can be large; an effect the other way counts as inactive or inconclusive.
# System: Zika virus NS2B-NS3 protease
# Test: Primary screen GU AMC qHTS for Zika virus inhibitors (AID 1347154); further: nearly all actives have a fitted effect of over 70% in size; further: potency means the concentration at half of the fitted maximal effect
# Conditions: Zika NS2B-NS3 unlinked protease, AMC fluorogenic substrate; series mostly up to 54.1 µM
# Procedure, shortened: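 Unlinked Zika NS2B hydrophilic domain–NS3 protease complex at 25 nM in 10 mM Tris-HCl pH 8.0, 0.01% Tween 20, with an AMC peptide substrate. Fluorescence change (340/450 nm) over 15 min at room temperature, normalized to controls, fitted to 4-parameter Hill.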
row,SMILES,Potency
1,CCN(CC)CCNC(=O)c1ccc(N)cc1,inactive
2,COc1cc(N2CCC(N3CCN(C)CC3)CC2)ccc1Nc1ncnc(Nc2ccccc2S(=O)(=O)C(C)C)n1,inactive
3,CC(C)(C)NC(=O)Nc1cccc(Nc2ncc(F)c(NC(C)(C)CO)n2)c1,inactive
4,CNC1CCC(N(Cc2cccc(-c3ccncc3)c2)C(=O)c2sc3c(F)ccc(F)c3c2Cl)CC1 (centres undefined),inactive
5,CNC(=O)c1ccc2cc(C3(O)CCn4cncc43)ccc2c1 (centres undefined),inactive
6,COc1ccc(C2Sc3ccccc3N(CCN(C)C)C(=O)C2OC(C)=O)cc1 (centres undefined),inactive
7,COc1ccc(C2CC(c3ccccc3)=NN2c2ccc(S(N)(=O)=O)cc2)cc1 (centres undefined),inactive
8,COc1cc2c(cc1OC)CN(CCc1ccc(NC(=O)c3cc(OC)c(OC)cc3NC(=O)c3cnc4ccccc4c3)cc1)CC2,inactive
9,O=c1cc(CN2CCOCC2)occ1OCCCCCSc1ccnc2cc(C(F)(F)F)ccc12,inactive
10,CCOC(=O)C1=C(N)Oc2ccc(Br)cc2C1C(C#N)C(=O)OCC (centres undefined),inactive
11,CC(=O)N(C)C1(c2ccccc2)CCN(CCC[C@]2(c3ccc(Cl)c(Cl)c3)CCCN(C(=O)c3ccccc3)C2)CC1,inactive
12,CC(C)C(=O)Nc1ncc(-c2cc(C(F)F)nn2-c2c(Cl)cccc2Cl)s1,inactive
13,Cc1cc(OCCCc2c(C(=O)O)n(Cc3cccnc3)c3c(-c4c(COc5ccc(N6CCN([S+](C)(=O)[O-])CC6)cc5)nn(C)c4C)cccc23)cc(C)c1Cl,21.5 µM (active)
14,COc1ccc2c(Oc3ccc(NC(=O)c4c(C)n(CC(C)(C)O)n(-c5ccccc5)c4=O)cc3F)ccnc2c1,inactive
15,COc1ccc(Cc2ccc(NC(N)=O)cc2)cc1-c1cccc(Cl)c1,inactive
16,CC(=O)CCCCn1c(=O)c2c(ncn2C)n(C)c1=O,inactive
17,COCCOc1nc(-c2ccc(Cl)c(Cl)c2)n(-c2ccc(NC(=O)CCl)cc2)n1,inactive
18,CN[C@@H](C)C(=O)N[C@H]1CN(C(=O)CC(C)C)CC[C@H]2CC[C@@H](C(=O)NC(c3ccccc3)c3ccccc3)N2C1=O,inactive
19,O=C(O)CCc1nc(-c2ccccc2)c(-c2ccccc2)o1,inactive
20,CC(C)C(=O)Oc1ccc(CO)cc1[C@H](CCN(C(C)C)C(C)C)c1ccccc1,inactive

row,SMILES,Potency
1,CN1CCN(CCOc2cc(OC3CCOCC3)c3c(Nc4c(Cl)ccc5c4OCO5)ncnc3c2)CC1,inactive
2,CC(=O)O[C@]1(C(C)=O)CC[C@H]2[C@@H]3C=C(Cl)C4=CC(=O)[C@@H]5C[C@@H]5[C@]4(C)[C@H]3CC[C@@]21C,inactive
3,O=C(Nc1cccc(Br)c1)c1cccc(S(=O)(=O)N2CCCCCC2)c1,inactive
4,COc1ncc(-c2ccc3nccc(-c4ccnnc4)c3c2)cc1NS(=O)(=O)c1ccc(F)cc1F,inactive
5,CC[C@]1(O)C[C@@H]2CN(CCc3c([nH]c4ccccc34)[C@@](C(=O)OC)(c3cc4c(cc3OC)N(C)[C@H]3[C@@](O)(C(=O)OC)[C@H](OC(C)=O)[C@]5(CC)C=CCN6CC[C@]43[C@@H]65)C2)C1,inactive
6,COc1cc(Nc2ncc(F)c(Nc3ccc4c(n3)NC(=O)C(C)(C)O4)n2)cc(OC)c1OC,inactive
7,CN(C[C@@H]1COCCO1)S(=O)(=O)Nc1ccc2ccc3ncc(-c4cnn(C)c4)cc3c(=O)c2c1,inactive
8,CN(C)CCC(c1ccccc1)c1ccccn1 (centres undefined),inactive
9,CC(C)(C)Cn1c(N)nc2ccc(-c3[nH]c(C(C)(C)C)nc3-c3ccc(F)cc3)nc21,10.8 µM (active)
10,COc1ccccc1N1CCN(CCCNc2cc(=O)n(C)c(=O)n2C)CC1,inactive
11,CO[C@H]1C=CO[C@@]2(C)Oc3c(C)c(O)c4c(O)c(c5c(c4c3C2=O)NC2(CCN(CC(C)C)CC2)N=5)=NC(=O)C(C)=CC=C[C@H](C)[C@H](O)[C@@H](C)[C@@H](O)[C@@H](C)[C@H](OC(C)=O)[C@H]1C,inactive
12,CS(=O)(=O)N(Cc1ccco1)CC(O)Cn1c2ccccc2c2ccccc21 (centres undefined),inactive
13,CCCNC(=O)NS(=O)(=O)c1ccc(Cl)cc1,inactive
14,COC(=O)[C@@H]1[C@H]2C[C@H]3c4[nH]c5ccccc5c4CCN3C[C@@H]2CC[C@@H]1O,inactive
15,NC(=O)c1cnc(-c2ccc(C3(N)CCC3)cc2)c(-c2ccccc2)c1,inactive
16,CCN1CCC[C@H]1CNC(=O)c1cc(S(N)(=O)=O)ccc1OC,inactive
17,C=C1C(=O)[C@@]23C(CC[C@@H]1[C@H]2O)[C@@]12CO[C@]3(O)[C@@H](O)[C@@H]1C(C)(C)CC[C@@H]2O (some centres undefined),inactive
18,CC(=O)Nc1ccc([C@H](C)C(=O)Nc2ncc(C(C)C)s2)cc1,inactive
19,CC(C)[C@H](CO)Nc1nc(Nc2ccc(C(=O)O)c(Cl)c2)c2ncn(C(C)C)c2n1,inactive
20,CCOc1ccc(Nc2nc(-c3c(C)nc4ccccn34)cs2)cc1,inactive

# System: Zika virus NS2B-NS3 protease (unlinked complex)
# Test: Primary screen GU Rhodamine qHTS for Zika virus inhibitors: Unlinked NS2B-NS3 protease assay (AID 1347159); further: nearly all actives have a fitted effect of over 60% in size
# Conditions: Recombinant ZIKV NS2B-NS3 protease, Rhodamine110 substrate fluorescence; series mostly up to 107 µM
# Procedure, shortened: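 Enzyme 25 nM in Tris-HCl pH 8.0 + 0.01% Tween 20; compounds up to 114 microM, 15 min RT dark; + Rhod110 substrate 1.5 microM; read t0 and 15 min; delta fluorescence → % inhibition → 4-parameter Hill fit.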
row,SMILES,Potency
1,CCN(CC)CCNC(=O)c1ccc(N)cc1,inactive
2,COc1cc(N2CCC(N3CCN(C)CC3)CC2)ccc1Nc1ncnc(Nc2ccccc2S(=O)(=O)C(C)C)n1,inactive
3,CC(C)(C)NC(=O)Nc1cccc(Nc2ncc(F)c(NC(C)(C)CO)n2)c1,inactive
4,CNC1CCC(N(Cc2cccc(-c3ccncc3)c2)C(=O)c2sc3c(F)ccc(F)c3c2Cl)CC1 (centres undefined),inactive
5,CNC(=O)c1ccc2cc(C3(O)CCn4cncc43)ccc2c1 (centres undefined),inactive
6,COc1ccc(C2Sc3ccccc3N(CCN(C)C)C(=O)C2OC(C)=O)cc1 (centres undefined),inactive
7,COc1ccc(C2CC(c3ccccc3)=NN2c2ccc(S(N)(=O)=O)cc2)cc1 (centres undefined),inactive
8,COc1cc2c(cc1OC)CN(CCc1ccc(NC(=O)c3cc(OC)c(OC)cc3NC(=O)c3cnc4ccccc4c3)cc1)CC2,inactive
9,O=c1cc(CN2CCOCC2)occ1OCCCCCSc1ccnc2cc(C(F)(F)F)ccc12,inactive
10,CC(=O)N(C)C1(c2ccccc2)CCN(CCC[C@]2(c3ccc(Cl)c(Cl)c3)CCCN(C(=O)c3ccccc3)C2)CC1,inactive
11,CC(C)C(=O)Nc1ncc(-c2cc(C(F)F)nn2-c2c(Cl)cccc2Cl)s1,inactive
12,COc1ccc2c(Oc3ccc(NC(=O)c4c(C)n(CC(C)(C)O)n(-c5ccccc5)c4=O)cc3F)ccnc2c1,inactive
13,COc1ccc(Cc2ccc(NC(N)=O)cc2)cc1-c1cccc(Cl)c1,inactive
14,CC(=O)CCCCn1c(=O)c2c(ncn2C)n(C)c1=O,inactive
15,COCCOc1nc(-c2ccc(Cl)c(Cl)c2)n(-c2ccc(NC(=O)CCl)cc2)n1,inactive
16,CN[C@@H](C)C(=O)N[C@H]1CN(C(=O)CC(C)C)CC[C@H]2CC[C@@H](C(=O)NC(c3ccccc3)c3ccccc3)N2C1=O,inactive
17,CC(C)C(=O)Oc1ccc(CO)cc1[C@H](CCN(C(C)C)C(C)C)c1ccccc1,inactive

row,SMILES,Potency
1,CN1CCN(CCOc2cc(OC3CCOCC3)c3c(Nc4c(Cl)ccc5c4OCO5)ncnc3c2)CC1,inactive
2,CC(=O)O[C@]1(C(C)=O)CC[C@H]2[C@@H]3C=C(Cl)C4=CC(=O)[C@@H]5C[C@@H]5[C@]4(C)[C@H]3CC[C@@]21C,inactive
3,O=C(Nc1cccc(Br)c1)c1cccc(S(=O)(=O)N2CCCCCC2)c1,inactive
4,CN(C[C@@H]1COCCO1)S(=O)(=O)Nc1ccc2ccc3ncc(-c4cnn(C)c4)cc3c(=O)c2c1,inactive
5,CN(C)CCC(c1ccccc1)c1ccccn1 (centres undefined),inactive
6,CC(C)(C)Cn1c(N)nc2ccc(-c3[nH]c(C(C)(C)C)nc3-c3ccc(F)cc3)nc21,inactive
7,COc1ccccc1N1CCN(CCCNc2cc(=O)n(C)c(=O)n2C)CC1,inactive
8,CO[C@H]1C=CO[C@@]2(C)Oc3c(C)c(O)c4c(O)c(c5c(c4c3C2=O)NC2(CCN(CC(C)C)CC2)N=5)=NC(=O)C(C)=CC=C[C@H](C)[C@H](O)[C@@H](C)[C@@H](O)[C@@H](C)[C@H](OC(C)=O)[C@H]1C,inactive
9,CS(=O)(=O)N(Cc1ccco1)CC(O)Cn1c2ccccc2c2ccccc21 (centres undefined),inactive
10,CCCNC(=O)NS(=O)(=O)c1ccc(Cl)cc1,inactive
11,COC(=O)[C@@H]1[C@H]2C[C@H]3c4[nH]c5ccccc5c4CCN3C[C@@H]2CC[C@@H]1O,inactive
12,NC(=O)c1cnc(-c2ccc(C3(N)CCC3)cc2)c(-c2ccccc2)c1,inactive
13,CCN1CCC[C@H]1CNC(=O)c1cc(S(N)(=O)=O)ccc1OC,inactive
14,C=C1C(=O)[C@@]23C(CC[C@@H]1[C@H]2O)[C@@]12CO[C@]3(O)[C@@H](O)[C@@H]1C(C)(C)CC[C@@H]2O (some centres undefined),inactive
15,CC(=O)Nc1ccc([C@H](C)C(=O)Nc2ncc(C(C)C)s2)cc1,inactive
16,CC(C)[C@H](CO)Nc1nc(Nc2ccc(C(=O)O)c(Cl)c2)c2ncn(C(C)C)c2n1,inactive
17,CCOc1ccc(Nc2nc(-c3c(C)nc4ccccn34)cs2)cc1,inactive
